The panel holds about 79,000 compounds, 15% with a hit somewhere; the sample as a whole holds those more often. Calls of active or inactive are those of the source. Cut-off read from the data, not from the text of the source: active = growth inhibition above about 70%; inactive = the rest.

The nature of one assay: NCI Yeast Anticancer Drug Screen. Data for the sgs1 mgt1 strain (AID 161).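 Note: 0% = growth of cultures given vehicle only.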 The conditions noted are these: S. cerevisiae sgs1 mgt1 strain, at 50.0 µM (retest, dose inferred, filed as 5.0), active compounds read high. In outline:
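Read-out: growth inhibition vs vehicle controls. Cells: mutant yeast strain deficient in DNA damage repair.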
As for `N#C/C(=C\C(Cl)=C/c1ccccc1)C(N)=S`, the growth inhibition is 98% (active).
For the molecule `CC[N+](C)(CC)CCC(=O)/C=C/c1ccccc1`, the growth inhibition was 55% (inactive).
For `CC(=O)n1c(=S)n(C(C)=O)c2ccccc21`, the growth inhibition is 76% (active).
Regarding `Nc1ccccc1/C=C1/Sc2cc[nH]c2C1=O`, the growth inhibition is -5% (inactive).
Take `C=C1CC2(CCCC3(CC(=C)C(=O)O3)C2(C)C)OC1=O` (stereo not given): the growth inhibition is 97% (active).
For `O=C1/C(=C\c2ccc(Cl)cc2Cl)Sc2scc(-c3ccc(O)c(O)c3)[n+]21`, the growth inhibition is 71% (active).
Still for that read-out and setting: then `COc1cc(OC(C)C)cc2c1C(=O)C(C(O)(O)C(F)(F)F)=CC2=O`, with 78% (active); and `Cc1c(N=Nc2ccc(Br)cc2)c(-c2ccccc2)nn1C(N)=S`, with 97% (active); and `COc1ccc2nc3c([N+](=O)[O-])ccc(NCCCN(C)C)c3c(N)c2c1`, with 75% (active).
The same measure, in the same setting: then `CN(C)CCC[Si]1(C)c2ccccc2CCc2ccccc21`, with 17% (inactive); and `CC(=O)N(C)c1cc(NCc2ccccc2)ccc1OCc1ccccc1`, with 96% (active).
With `ClCCOCCOc1c(Cl)cc(Cl)c(Cl)c1Cl`, the growth inhibition is 58% (inactive).
On to `Nc1ccc2nc(N)sc2c1`, for which the growth inhibition is -47% (inactive).
On the same count and under the same terms, then `CC(C)(C)c1cc(C2c3cc4c(cc3OC(O)(CO)C2C(=O)O)OCO4)cc(C(C)(C)C)c1O` (stereo not given) (tested in a mixture with another compound), with 50% (inactive); and `COc1ccc(C2COc3c(ccc(O)c3O)C2)cc1OC` (stereo not given), with 66% (inactive).
As to `Cc1ccc(OCC2CO2)c(Br)c1` (stereo not given), the growth inhibition was 71% (active).
On to `CCN(CC)CCNc1ccc(C)c2sc3c(OC)cccc3c(=O)c12`, for which the growth inhibition is 22% (inactive).
On to `CC(C)C(O)C(C)C`, for which the growth inhibition is 0% (inactive).
On to `O=C1CSC2(CCN(CCCN3c4ccccc4Sc4ccc(Cl)cc43)CC2)N1`, for which the growth inhibition is 53% (inactive).
Take `C1=CN2C(c3ccccc3)=NN(c3ccccc3)[C@@H]2c2ccccc21`: the growth inhibition was 50% (inactive).
For the molecule `CC(=O)Nc1ccc(-c2csc(Nc3ccnc4cc(Cl)ccc34)n2)cc1`, the growth inhibition is 69% (inactive).
For the molecule `O=C(Nc1ccc(/C=C/c2ccc(NC(=O)c3cc(S(=O)(=O)O)c4cccnc4c3O)cc2S(=O)(=O)O)c(S(=O)(=O)O)c1)c1cc(S(=O)(=O)O)c2cccnc2c1O`, the growth inhibition was 97% (active).
The same measure, in the same setting: then `COc1ccccc1C1C2=C(COC2=O)OC(C)(C)Oc2cc3c(cc21)OCO3` (stereo not given), with 96% (active); and `COC(=O)CSc1n[nH]c(-c2ccc(O)c([N+](=O)[O-])c2)n1`, with 71% (active).
Same read-out and setting: under `COc1ccc(CN2CCCN(Cc3ccc(OC)cc3OC)C2c2cccc([N+](=O)[O-])c2O)c(OC)c1` stands 20% (inactive); under `Oc1c(Cl)cc(C(c2cc(Cl)c(O)c(Cl)c2)C(Cl)(Cl)Cl)cc1Cl`, 99% (active); under `Cc1cc(Cl)cc2c1NC(=O)C2(O)C/C(=N/NC(=O)CC#N)c1cccc([N+](=O)[O-])c1` (stereo not given), -4% (inactive).
Take `COc1ccc(C2Oc3ccc(Cl)cc3C=C2[N+](=O)[O-])cc1` (stereo not given): the growth inhibition was 95% (active).
Regarding `CN(Cc1cc(Cl)cc(Cl)c1O)Cc1c(O)ccc2ccccc12`, the growth inhibition is 99% (active).
On to `Cc1c(NC(=O)/C(=N/NC(=S)N=N)C2C(=O)CC(C)(C)CC2=O)c(O)c2ccccc2c1O`, for which the growth inhibition was 99% (active).
For `O=C1CCC(Cc2ccccc2Br)C(=O)N1` (stereo not given), the growth inhibition is 92% (active).
Turning to `O=C1CSc2ccccc2-n2cccc21`, the growth inhibition is -4% (inactive).
For `CCCc1cc2c(cc1CS(=O)(=O)CC)OCO2`, the growth inhibition was -5% (inactive).
In the case of `CS(=O)(=O)C(c1nc2nnc(NC(=O)Nc3ccc(Cl)cc3)n2[nH]c1=O)c1nc2nnc(NC(=O)Nc3ccc(Cl)cc3)n2[nH]c1=O`, the growth inhibition is -7% (inactive).
In the case of `COc1cc(C2c3cc4c(cc3OC3(O)C=C(C)OC(=O)C23)OCO4)cc(OC)c1OC` (stereo not given), the growth inhibition was -22% (inactive).
Consider `CC(C)OCc1cccc2ccnc(COC(C)C)c12`, for which the growth inhibition is 35% (inactive).
Regarding `COc1cc2c(cc1OC)-c1nc(Nc3ccccc3)sc1CC2`, the growth inhibition was 88% (active).
Turning to `NC(=O)CCSC(=S)N1CCOCC1`, the growth inhibition was 4% (inactive).
The same measure, in the same setting: under `CC1=C(c2ccccc2)C(=O)OC1=O` stands 6% (inactive).
Consider `CC1=C(C)CC2C(=O)C(C(O)CC(C)C)=CC(=O)C2C1` (stereo not given), for which the growth inhibition is 98% (active).

The assay is the same for the next values; noted with them: S. cerevisiae sgs1 mgt1 strain, at 50.0 µM, active compounds read high.
Turning to `N#C/C(=C\C(Cl)=C/c1ccccc1)C(N)=S`, the growth inhibition was 43.2% (inactive).
For the molecule `CC[N+](C)(CC)CCC(=O)/C=C/c1ccccc1`, the growth inhibition is 88.6% (active).
For `CC(=O)n1c(=S)n(C(C)=O)c2ccccc21`, the growth inhibition is 40.2% (inactive).
As to `Nc1ccccc1/C=C1/Sc2cc[nH]c2C1=O`, the growth inhibition is -15.8% (inactive).
Turning to `C=C1CC2(CCCC3(CC(=C)C(=O)O3)C2(C)C)OC1=O` (stereo not given), the growth inhibition was 38.8% (inactive).
Consider `O=C1/C(=C\c2ccc(Cl)cc2Cl)Sc2scc(-c3ccc(O)c(O)c3)[n+]21`, for which the growth inhibition was 97.8% (active).
`COc1cc(OC(C)C)cc2c1C(=O)C(C(O)(O)C(F)(F)F)=CC2=O`: the growth inhibition was 47.7% (inactive).
As for `Cc1c(N=Nc2ccc(Br)cc2)c(-c2ccccc2)nn1C(N)=S`, the growth inhibition was 98% (active).
For the molecule `COc1ccc2nc3c([N+](=O)[O-])ccc(NCCCN(C)C)c3c(N)c2c1`, the growth inhibition was 92.5% (active).
`CN(C)CCC[Si]1(C)c2ccccc2CCc2ccccc21`: the growth inhibition is 57.4% (inactive).
Consider `CC(=O)N(C)c1cc(NCc2ccccc2)ccc1OCc1ccccc1`, for which the growth inhibition was 97.7% (active).
Consider `ClCCOCCOc1c(Cl)cc(Cl)c(Cl)c1Cl`, for which the growth inhibition is 43.5% (inactive).
The same measure, in the same setting: then `Nc1ccc2nc(N)sc2c1`, with 18.5% (inactive).
On the same count and under the same terms, under `CC(C)(C)c1cc(C2c3cc4c(cc3OC(O)(CO)C2C(=O)O)OCO4)cc(C(C)(C)C)c1O` (stereo not given) (tested in a mixture with another compound) stands 37% (inactive); under `COc1ccc(C2COc3c(ccc(O)c3O)C2)cc1OC` (stereo not given), 40.1% (inactive); under `Cc1ccc(OCC2CO2)c(Br)c1` (stereo not given), 49.6% (inactive).
As to `CCN(CC)CCNc1ccc(C)c2sc3c(OC)cccc3c(=O)c12`, the growth inhibition was 25.6% (inactive).
Take `CC(C)C(O)C(C)C`: the growth inhibition was 4.95% (inactive).
The same measure, in the same setting: then `O=C1CSC2(CCN(CCCN3c4ccccc4Sc4ccc(Cl)cc43)CC2)N1`, with 99.3% (active).
Take `C1=CN2C(c3ccccc3)=NN(c3ccccc3)[C@@H]2c2ccccc21`: the growth inhibition is 56.3% (inactive).
On to `CC(=O)Nc1ccc(-c2csc(Nc3ccnc4cc(Cl)ccc34)n2)cc1`, for which the growth inhibition was 72.8% (active).
Turning to `O=C(Nc1ccc(/C=C/c2ccc(NC(=O)c3cc(S(=O)(=O)O)c4cccnc4c3O)cc2S(=O)(=O)O)c(S(=O)(=O)O)c1)c1cc(S(=O)(=O)O)c2cccnc2c1O`, the growth inhibition was 93.8% (active).
For `COc1ccccc1C1C2=C(COC2=O)OC(C)(C)Oc2cc3c(cc21)OCO3` (stereo not given), the growth inhibition was 86.3% (active).
In the case of `COC(=O)CSc1n[nH]c(-c2ccc(O)c([N+](=O)[O-])c2)n1`, the growth inhibition was 75.6% (active).
Regarding `COc1ccc(CN2CCCN(Cc3ccc(OC)cc3OC)C2c2cccc([N+](=O)[O-])c2O)c(OC)c1`, the growth inhibition was 77.5% (active).
As to `Oc1c(Cl)cc(C(c2cc(Cl)c(O)c(Cl)c2)C(Cl)(Cl)Cl)cc1Cl`, the growth inhibition was 99.3% (active).
On to `Cc1cc(Cl)cc2c1NC(=O)C2(O)C/C(=N/NC(=O)CC#N)c1cccc([N+](=O)[O-])c1` (stereo not given), for which the growth inhibition is 62.2% (inactive).
Turning to `COc1ccc(C2Oc3ccc(Cl)cc3C=C2[N+](=O)[O-])cc1` (stereo not given), the growth inhibition was 82.5% (active).
Regarding `CN(Cc1cc(Cl)cc(Cl)c1O)Cc1c(O)ccc2ccccc12`, the growth inhibition is 98.7% (active).
`Cc1c(NC(=O)/C(=N/NC(=S)N=N)C2C(=O)CC(C)(C)CC2=O)c(O)c2ccccc2c1O`: the growth inhibition was 84.8% (active).
In the case of `O=C1CCC(Cc2ccccc2Br)C(=O)N1` (stereo not given), the growth inhibition was 97.2% (active).
Turning to `O=C1CSc2ccccc2-n2cccc21`, the growth inhibition is 61.5% (inactive).
As for `CCCc1cc2c(cc1CS(=O)(=O)CC)OCO2`, the growth inhibition was 1.1% (inactive).
As for `CS(=O)(=O)C(c1nc2nnc(NC(=O)Nc3ccc(Cl)cc3)n2[nH]c1=O)c1nc2nnc(NC(=O)Nc3ccc(Cl)cc3)n2[nH]c1=O`, the growth inhibition was 24.6% (inactive).
With `COc1cc(C2c3cc4c(cc3OC3(O)C=C(C)OC(=O)C23)OCO4)cc(OC)c1OC` (stereo not given), the growth inhibition was 13.4% (inactive).
Turning to `CC(C)OCc1cccc2ccnc(COC(C)C)c12`, the growth inhibition is 24.9% (inactive).
In the case of `COc1cc2c(cc1OC)-c1nc(Nc3ccccc3)sc1CC2`, the growth inhibition is 82% (active).
With `NC(=O)CCSC(=S)N1CCOCC1`, the growth inhibition was -8.35% (inactive).
Regarding `CC1=C(c2ccccc2)C(=O)OC1=O`, the growth inhibition is -4.65% (inactive).
On the same count and under the same terms, then `CC1=C(C)CC2C(=O)C(C(O)CC(C)C)=CC(=O)C2C1` (stereo not given), with 98.8% (active).

Source of the values: PubChem BioAssay (NCI).
